Results published in the supplement of paper PMC6555819.

The sequences below were run on VDR:RXRa (NR concentration 270 nM, RXRa partner concentration 90 nM) (assay: PBM binding z-score (relative to random genomic background probes); higher = stronger binding; sequences stand for … in GC…GCGATTGACAGCGTAGAATGAAGG).
Description: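 Protein-binding microarray (Agilent 4x180K custom design, double-stranded 60-nt probes: 5' GC cap, 34-nt variable region, 24-nt constant primer region; full probe sequence given). Purified or IVT nuclear receptor:RXRα heterodimers (3:1 NR:RXRα, mostly 270:90 nM) or homodimers were incubated for 1 h in PBS with 2% milk and no ligand, then detected with Alexa488 antibodies. Fluorescence from o1-orientation probes (~5 replicates averaged) was converted to z-scores against 500 random hg19 background probes. Variable regions are seed direct-repeat (DR0–DR5) sites, all their single-nucleotide variants and half-site ablations.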

Row | Sequence | PBM binding z-score
1 | ACAGACAGGTGAGTGAAGCTAACTCAGCTGGACG | -0.513
2 | TAGCATAGGTCATTCAGGGGCCAGTATAGAAAGC | 4.18
3 | CCTAGTTGATCAAGGTCACACACGCTATAGGTAC | 4.91
4 | GCAGTCAGGTGAAACGCAGGTAACTCAGGGTGGC | -0.464
5 | TCATATAGGTAATACAAGTGAAAGTCGGCATCTA | 1.24
6 | CATGCTAGGTCATGGTCAGCTAATCTACAGTATG | 1.79
7 | CAAACTAGGTGAAAGGTCAAAGTCGAGCCAACCA | 5.23
8 | TCTTGTAGATCCATAGAGGTTAAGAAAGTGCGCT | 1.69
9 | TCTAGTTGGTCAAAGGTTACACACTCGAAATGCG | 3.11
10 | TCTGCTAGGTCAACGATGGTCGGCTAATCTGCTA | 1.42
11 | CCGAGTAGGTTATGGGGGATTCAGGCAACGGTGA | 1.45
12 | CAAACTAGGTCACAGAGGTCAAAGACCGTGCGTA | 7.76
13 | CCTTACGGGTCACTCCAGGTAATAGCATCGGAGT | 3.08
14 | ATCTCTAGGTAACAAAGTTCAGTGAATGCCGAAC | 3.18
15 | CAGCCTAGGTCAGCGCCAGTATAGGAGGAACGTT | 0.303
16 | CAAACTAGGTCAAGTGGTCAAAGTCCGCTTCCCG | 2.52
17 | ACTATTAGTTGACTTTGGGCAACCGATACGACGC | 0.238
18 | ACCGAAAGGTCGAGGTGAGTATAGAGAAAGGGAA | 2.82
19 | TGTCAAAGTTGAAAGGTAACGTAAGTATCCACAC | 0.996
20 | ATCTCTAGGTAACAGGTTCAGTGAAAGAGAGGAC | 1.95

Row | Sequence | PBM binding z-score
21 | CCTACTGGGGCATAAGGTTACCATAAGCCAGCCC | 0.27
22 | TCATATAGGTAAAGGTGATAGTCGAACGATATGA | 0.559
23 | CGAACTAGGTCATCCAGGATAGTGAATACATTGA | 3.02
24 | CCTATTAGTTGACCATAAGGGCAACCGTAGCTCG | 0.674
25 | GCGACTGGGGCAAAGCAGGTTAGCATAAGGTTGG | -0.429
26 | AGACCGAGGGCACGCTGAGTTGATAGCAGAGTAG | 2.21
27 | CATACAGGGTCAACTAGGCCAGAGTAGGGACGGC | 5.1
28 | ATCTCTAGGTAAAGGTTCAGTGAATCCCGAGGAT | 1.09
29 | TCTCGGAGGACACGAAGGTCACAGCTTTCCAGAG | 4.05
30 | CCTCGGAGGACAACAGGAGGTCAGACCTGCCAGA | 1.95
31 | CCGACTGGGGCATAAGGTTGCCATAAGCCAGCCC | -0.377
32 | ACTAGCAGGCTAAGGGTCACTCAAGATTAGTCCG | 2.97
33 | AACTCTAGGTAAGACTCAGTTCAGTGAAGAACGC | 0.138
34 | CCTGCTGGGCCATCAGGTCATTGATATCAACGTT | 1.59
35 | ACTATTAGTTGACTTAGGGCAACCGGTACGACGC | 1.16
36 | CGAACTAGGTCATTGACAGGACAGTGAGTAGTAA | 2.18
37 | GCGACTGGGGCATCAGCAGGTTACCAGAACTTAA | -0.205
38 | TTAACAAGGTGAGCTGAGGTCGTTGATCCAACTC | 4.08
39 | AGAATGAGGTTAAGCTCAGGGAAACAGAATACAT | 1.26
40 | CCTTACGGGTCACTGACAGGTTATAGAATTTGGA | 3.69
